# Screening results deposited in PubChem BioAssay by several laboratories.
# Cl transport mod = KCC2 (human) Cl- transport modulation. Q9H2X9. KCC2 cells, thallium flux FluoZin-2 fluorescence. B-score of Tl+ flux slope (higher = more flux/activation; lower = inhibition) at 10 µM. actives 2.2% (n = 190,000). AID 1456;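 active means thallium flux slope and its plate-corrected score both differing from the plate sample mean at a set confidence after two filtering rounds, in either direction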;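 further: slope of fluorescence scaled to starting intensity during 10 to 20 s after thallium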
# PHOSPHO1 inh = blocks human PHOSPHO1 phosphatase activity | recombinant PHOSPHO1, absorbance phosphatase assay | inhibition, % at 13.3 µM | actives 1.1% (n = 290,000); in the data active means inhibition above about 60%
# Target sequence (Q8TCT1 whole entry, looked up): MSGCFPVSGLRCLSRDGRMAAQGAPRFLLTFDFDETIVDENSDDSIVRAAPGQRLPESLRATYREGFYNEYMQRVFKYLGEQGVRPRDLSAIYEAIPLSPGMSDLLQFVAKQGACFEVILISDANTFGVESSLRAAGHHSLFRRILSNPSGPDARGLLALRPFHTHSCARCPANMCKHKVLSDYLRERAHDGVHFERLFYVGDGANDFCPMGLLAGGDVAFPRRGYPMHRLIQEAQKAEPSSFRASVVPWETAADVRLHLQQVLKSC
# H9c2 protect = myocardial damage modulation in H9c2 cells; AID 588492; H9c2 cardiomyocytes, H2O2 injury protection, ATPLite, 2 h; actives 0.63% (n = 360,000); protection from H2O2 cell death, % at 20 µM;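 active means compounds giving at least 50% protection of heart cells from peroxide-induced death in the single-dose screen, raw or plate-pattern-corrected value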;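 further: 0% = DMSO wells with peroxide and 100% = DMSO wells without peroxide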
# Efflux pump inh = antifungal efflux pump inhibition, Nile Red retention. actives 0.44% (n = 330,000). S. cerevisiae Candida pump triplex. inhibition, % at 10 µM;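 active means plate passing quality check with inhibition over a set limit, or well fluorescence over plate mean plus 4 SD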;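 further: Nile Red retained in pooled yeast measured as flow cytometry median fluorescence; 0% = buffer negative control and 100% = Enniatin B positive control; higher means more Nile Red kept so more efflux inhibition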
# Calb FLC = C. albicans growth modulation with fluconazole; actives 0.57% (n = 300,000); C. albicans CaCi-2 (fluconazole-resistant clinical isolate) + fluconazole, Alamar Blue growth, 48 h; growth inhibition, % (no concentration beside the values);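 active means growth inhibition above about 58% in most replicates, limit read from the data, passing the limit was not always enough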;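 further: all wells also contain fluconazole at 8 µg/ml as a sub-toxic cotreatment; 0% = median of DMSO wells and 100% = median of geldanamycin control wells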
# Cmpd fluor yeast = compound fluorescence in yeast efflux pump counter-screen; shares compounds with Efflux pump inh; S. cerevisiae AD/pABC3, flow cytometry; fluorescence ratio to DMSO, % at 10 µM; actives 4% (n = 1,700); AID 588517;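 active means fluorescence ratio to DMSO above its plate's cutoff, the plate mean ratio plus 5 SD, cut at about 210% in these data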;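 further: unstained yeast with no Nile Red so the signal is compound autofluorescence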
# CaMdr1 efflux inh = blocks the Candida albicans Mdr1 efflux pump in yeast; shares compounds with Efflux pump inh; actives 1% (n = 1,700); inhibition, % at 10 µM; S. cerevisiae AD/CaMDR1, Nile Red efflux, flow cytometry; in the data active means inhibition above about 26%;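 further: 0% = DMSO vehicle and 100% = reference inhibitor; higher means more Nile Red retained so more efflux inhibition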
# Cdr2 pump inh = inhibitors of Candida albicans Cdr2 efflux pump. shares compounds with Efflux pump inh. S. cerevisiae AD/CaCDR2, Nile Red retention, flow cytometry. Nile Red retention ratio vs DMSO, % at 10 µM. actives 4% (n = 1,700); in the data active means Nile Red retention ratio vs DMSO above about 190%;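 further: higher ratio means more blocking of Cdr2 efflux of the dye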
# Cdr1 pump inh = inhibitors of Candida albicans Cdr1 efflux pump | shares compounds with Efflux pump inh | S. cerevisiae AD/CaCDR1, Nile Red efflux, flow cytometry | inhibition, % at 10 µM | actives 1% (n = 1,700) | AID 588522;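 active means inhibition above the screen-wide mean plus twice its standard deviation, cut at about 32% in these data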
# Active calls of the source: *; . = no result shown. An excerpt weighted towards active compounds, which were near 3.3% of everything screened.
SMILES,Cl transport mod,PHOSPHO1 inh,H9c2 protect,Efflux pump inh,Calb FLC,Cmpd fluor yeast,CaMdr1 efflux inh,Cdr2 pump inh,Cdr1 pump inh
CCOC(=O)c1ccn(CSc2c(F)c(F)cc(F)c2F)n1,.,.,0,0,.,.,.,.,.
Cc1occc1C(=O)NCc1cccc(CNC(=O)c2ccoc2C)c1,2.2,14,2,0.3*,2,100,0,112,0
CCOc1ccc(C(=O)Nc2cccc(-c3nc4cccnc4o3)c2)cc1Cl,0.0043,38,50*,1.0*,2,113,0,114,0
COc1ccc(/C(C#N)=C/c2ccccn2)cc1,-0.61,-5,-14,1.4*,-6,105,0,112,0
CCN(CC)Cc1c(O)ccc2c(=O)c(-c3ccccc3)coc12,.,15,12,1.2*,-7,93,0,94,0
Cc1ccc(-c2nnc(SCC(=O)NCCN3C(=O)CSC3=O)n2C)cc1,.,.,1,0,.,.,.,.,.
O=C(CCCc1ccccc1)Nc1cccc([N+](=O)[O-])c1,.,5,-6,0.8*,-11,100,0,123,0
O=C(CCNC(=O)c1ccc(Br)cc1)Nc1ccccc1N1CCCC1,.,.,-6,0,1,.,.,.,.
COC(=O)C(CC(=O)c1ccc(Cl)cc1)c1ccccc1 (centres undefined),.,.,-6,.,.,.,.,.,.
O=C1/C(=C/c2ccc(F)cc2)SC(=S)N1Nc1ncc(C(F)(F)F)cc1Cl,0.044,86*,-10,0,3,100,0,108,0
Cc1c2cc[n+](CCN3CCCCC3)cc2c(C)c2c1[nH]c1ccc(O)cc12,.,.,3,.,.,107,0,93,0
c1ccc2c(c1)Cc1cc(CN3CCOCC3)ccc1-2,-0.5,16,-8,5.9*,0,84,0,122,0
Cc1ccc(C(O)Cn2nc(C)cc2C)cc1 (centres undefined),.,.,-3,0,-6,.,.,.,.
Cc1nn(CC(=O)N2CCN(c3ccccn3)CC2)c(=O)c2cc3sccc3n12,.,45,2,0,1,.,.,.,.
CCC(=O)Nc1cccc(NC(=S)NC(=O)c2cc3ccccc3o2)c1,3.8,11,-10,0,-9,.,.,.,.
CCCN(CCC)CCNS(=O)(=O)c1ccc2c(c1)CCN2C(=O)C1CCC1,0.38,9,-6,0,-4,107,0,100,0
COc1ccc(-c2nc3cc(C)c(Br)c(C)n3c2Cc2ccc(C)cc2)cc1OC,.,.,-2,.,.,.,.,.,.
COc1cc(/C=C/c2nc(N)nc(-c3ccccc3O)n2)cc(OC)c1OC,-0.026,-6,47,-1,-11,.,.,.,.
CSc1ncccc1C(=O)OCC(=O)Nc1nc(C)c(Cl)cc1Cl,.,.,3,0,.,.,.,.,.
CSc1cc(N2CCOCC2)nc(-c2ccccc2Cl)n1,-0.3,11,-4,1,1,91,0,103,0
COC(=O)c1oc2c(c1C)C(=O)CC(C)(C)C2,0.02,29,14,0,-5,.,.,.,.
Cc1ccc(-n2c(Cc3cccs3)nnc2SCC(=O)Nc2ccc(F)c(F)c2)cc1,2.4,29,-6,0,3,100,0,95,0
CSc1nc2ccc(S(N)(=O)=O)cc2s1,0.081,2,1,12*,-1,101,0,106,0
CCOC(=O)c1c(C)[nH]c(C)c1C(=O)COC(=O)/C=C/c1ccc(Cl)cc1,-2.1,29,-2,8.3*,-4,102,0,101,0
C/C(=N\NC(=O)c1nnn(-c2nonc2N)c1CN1CCCCCC1)c1ccc(Br)cc1,.,20,6,0,-15,.,.,.,.
SMILES,Cl transport mod,PHOSPHO1 inh,H9c2 protect,Efflux pump inh,Calb FLC,Cmpd fluor yeast,CaMdr1 efflux inh,Cdr2 pump inh,Cdr1 pump inh
O=c1c(-c2ccccc2)c[nH]n1-c1cccc([N+](=O)[O-])c1,-0.41,-82,-2,1.0*,-5,99,0,104,0
CC(C)(CNC(=O)c1cc2c(s1)CCCC2)N1CCOCC1,.,.,1,0,6,.,.,.,.
CCOC(=O)c1nn(-c2ccc(OCC)cc2)c(C)c1C(C)=O,-0.18,9,-7,1.8*,16,108,0,98,0
O=C(NC(=S)Nc1ccc2[nH]c(=O)[nH]c2c1)c1ccccc1F,.,-2,11,0,-1,105,0,93,0
S=C(NCCCN1CCOCC1)N1CCN(c2nc(-c3ccccc3)cs2)CC1,-2.5,1,-7,1.3*,2,89,0,97,0
COc1cc(/C=C/C(=O)c2ccc3c(c2)OCO3)cc(Cl)c1O,.,32,10,0,4,.,.,.,.
Cc1cccc(NC(=O)Cn2nc(-c3cccs3)ccc2=O)c1C,.,30,2,0,-3,.,.,.,.
CC1(C)Cc2c(cnn2-c2ccccc2)C(NC(=O)CCN2CCCCO2)C1 (centres undefined),.,28,0,0,0,.,.,.,.
COc1ccc(C(=O)NCC(c2ccco2)N(C)C)cc1S(=O)(=O)NCc1ccc(Cl)cc1 (centres undefined),.,.,0,0,.,.,.,.,.
COc1ccc(C(=O)Nc2nnc([C@@H]3C[C@H](O)[C@@H](CO)O3)s2)cc1,.,.,-2,.,.,.,.,.,.
S=C(Nc1cccnc1)NC1CC2CCC1C2 (centres undefined),.,35,3,0,-6,.,.,.,.
CCN(CC)c1ccc(C=N/C(C#N)=C(\N)C#N)cc1,.,23,-4,0.7*,-3,128,1,348*,2
O=C(NCc1cccs1)c1cc(-c2ccncc2)nc2ccc(Br)cc12,-0.86,55,.,0,50,.,.,.,.
COc1ccc(NC(=O)CSc2nnc(-c3ccc(F)cc3)o2)cn1,.,.,0,0,.,.,.,.,.
Cc1ccccc1C(=O)NNC(=O)c1cc(S(=O)(=O)N2CCOCC2)ccc1C,.,.,-3,0,.,.,.,.,.
COc1ccc(CCNC(=O)CCOc2ccc(C(C)(C)C)cc2)cc1OC,.,20,-1,0,14,.,.,.,.
O=C(COC(=O)c1ccc(Cl)cc1O)NCCN1C(=O)CSC1=O,0.062,-5,-6,0,21,108,0,112,0
O=C(CC1C[C@H](C(=O)N2CCOCC2)[C@@]2(CCC3CCCC3)c3[nH]c4ccccc4c3CCN2C1=O)NCC12CC3CC(CC(C3)C1)C2 (some centres undefined),.,.,-4,1.2*,.,109,0,123,0
